Screening data deposited in PubChem BioAssay by National Center for Advancing Translational Sciences (NCATS).
The full list was thinned out, with hits kept by preference.
Pf Dd2 growth: inhibitors of Plasmodium falciparum Dd2 growth; Potency, µM (highest dose often 28.9 µM), inactives show at the top dose activity, negative = inhibition, usual class: inhibitors; 4.3% of 120,000 active; P. falciparum Dd2 growth, SYBR Green, 72 h; active means well fitted inhibition curve with a large enough effect;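 further: plate controls were DMSO vehicle for no effect and reference drug for full effect; nearly all actives have a fitted effect of over 65% in size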
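Infected erythrocytes (Dd2, 0.3% parasitemia, 2.5% hematocrit final) are added to compound in RPMI-1640/Albumax II medium, grown 72 h at 37C in low oxygen, then lysed with saponin/Triton-X containing SYBR Green and read by fluorescence.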
* = called active by the depositor; [ ] = dose if it differs, or a comment. Potency means the concentration at half of the fitted maximal effect.

What do the screens show for `CC(C)CN1CC2(C1)C(=O)N(CCCN1CCCC1=O)C(=O)[C@@H]1C[C@@H](O)CN12`?
Pf Dd2 growth: 27%[44.1 µM]

Results for COc1ccc(C2=CC(c3cc(Br)ccc3F)n3c(nc4ccccc43)N2)cc1 (configuration not stated) ?
Pf Dd2 growth: -23%

What do the screens show for `O=C(c1ccc2c(c1)N(Cc1ccccc1)C(=O)c1ccccc1S2(=O)=O)N1CCCCCC1`?
Pf Dd2 growth: 4µM*

Results for Cc1cccc(NC(=O)Cn2c(=O)n(CC3CCC(C(=O)NCCc4ccccc4)CC3)c(=O)c3ccccc32)c1C (configuration not stated) ?
Pf Dd2 growth: inactive

How did COc1ccc(C2Cn3nnc(C(=O)N4CCC(C(=O)Nc5cc(C)cc(C)c5)CC4)c3CO2)cc1 (configuration not stated) do in these assays?
Pf Dd2 growth: inactive

How did O=C(c1cncnc1)N1C[C@@H](COCC2CC2)[C@H](c2ccncc2)C1 do in these assays?
Pf Dd2 growth: 21%

What do the screens show for `Cc1nc(N(C)C)ncc1C(=O)N[C@@H]1CCNC[C@H]1O`?
Pf Dd2 growth: -1%

What do the screens show for `Cc1ccc(CCNC(=O)c2cc3sccc3n2Cc2ccc(C)cc2)cc1`?
Pf Dd2 growth: inactive

Results for Cc1cccc(NC(=O)N2CCC(CCNC(=O)c3cc(F)ccc3F)CC2)c1 ?
Pf Dd2 growth: -12%

What do the screens show for `COc1ccc(CNCC2(CO)C[C@@H](O)[C@@H](O)C2)cc1` (some centres not stated)?
Pf Dd2 growth: 14%[44.1 µM]

Results for O=C(NC1C[C@H]2CC[C@@H](C1)N2C(=O)CCC1CCCCC1)c1ccncc1 (some centres not stated) ?
Pf Dd2 growth: inactive

How did O=C(c1c(F)cccc1F)N1CCC(OC2CCN(Cc3ccccc3)CC2)CC1 do in these assays?
Pf Dd2 growth: 11µM*

How did OCC1(CC2CC2)CCCN(Cc2cccc(OCc3ccccn3)c2)C1 (configuration not stated) do in these assays?
Pf Dd2 growth: 5.6µM*

How did COc1cccc(CC(=O)N2[C@@H]3CC[C@H]2CC(NC(=O)c2ccc(F)cc2)C3)c1 (some centres not stated) do in these assays?
Pf Dd2 growth: inactive

Results for COc1ccc(CN2Cc3cc(NC(=O)Cc4cccs4)ccc3OC(C)C2=O)cc1 (configuration not stated) ?
Pf Dd2 growth: -5%

Results for Cc1ccccc1CSCc1ccc(C(=O)NCCc2ccccc2)o1 ?
Pf Dd2 growth: 20%

What do the screens show for `CN1CC(=O)N(c2ccccc2F)Cc2c(NCc3ccc4c(c3)OCO4)ncnc21`?
Pf Dd2 growth: -2%

What do the screens show for `CO[C@H]1[C@H](NC(=O)c2cnc(C)cn2)c2ccccc2C12CCNCC2`?
Pf Dd2 growth: -15%

Results for CCC1CN(C(=O)N2CCC(C(=O)NCCc3ccc(C)cc3)CC2)c2ccccc2O1 (configuration not stated) ?
Pf Dd2 growth: inactive

How did O=C(Nc1ccc(-c2nnc3n2CCCC3)cc1)c1cc(-c2ccccc2)n[nH]1 do in these assays?
Pf Dd2 growth: 14µM*

Results for COc1ccccc1C(=O)Nc1c(C(=O)N(CCN(C)C)Cc2ccco2)oc2ccccc12 ?
Pf Dd2 growth: 6.3µM*

Results for CNC(=O)[C@@H]1CN(C(=O)c2cc3ccccc3[nH]2)C[C@H]1c1nc(C)no1 ?
Pf Dd2 growth: inactive

How did Clc1ccc2nc(-c3ccc(N4CCOCC4)cc3)c(Nc3ccccc3)n2c1 do in these assays?
Pf Dd2 growth: -29%

Results for C#CCNC(=O)C[C@@H]1c2nc(NC(=O)C(C)(C)C)sc2C[C@@H]2[C@](C)(CO)[C@H](O)CC[C@]21C ?
Pf Dd2 growth: inactive

Results for COc1ccccc1C(=O)N1CCCn2nc(C)c(-c3ccccc3-c3ccccc3)c21 ?
Pf Dd2 growth: -17%[44.1 µM]

How did CCOC(=O)c1c(C)oc2nc(C)nc(NCC3CCN(Cc4cccc(Cl)c4)CC3)c12 do in these assays?
Pf Dd2 growth: -18%

How did Cc1nnc2n1C(C)CN(C(=O)CCCn1nnc(-c3ccc(F)cc3)n1)C2 (configuration not stated) do in these assays?
Pf Dd2 growth: -5%

Results for COc1ccccc1CNC(=O)C1Cn2cccc2C(=O)N1Cc1cccnc1 (configuration not stated) ?
Pf Dd2 growth: 4.5µM*

How did CC(=O)N1CCCC2(C1)C(=NC1CCCC1)NC(=O)N2c1cc(F)cc(F)c1 (configuration not stated) do in these assays?
Pf Dd2 growth: -13%

How did COc1ccc(NC(=O)c2ccc3c(c2)c(C)c(C)n3Cc2ccc(F)cc2)cc1 do in these assays?
Pf Dd2 growth: -17%

How did Cc1ccc(-n2cc(CN3CCN4CCCC4C3)c(-c3cccc(C)c3)n2)cc1 (configuration not stated) do in these assays?
Pf Dd2 growth: 13µM*

How did COc1cccc(C(=O)Nc2cc3c(cc2C(=O)c2ccc(C)cc2)OCCO3)c1 do in these assays?
Pf Dd2 growth: 4%

Results for CC(C)CCN1CCC2(CC1)OCCN(CCc1ccccc1)C2=O ?
Pf Dd2 growth: inactive

What do the screens show for `O=C(NC1CC1)c1ccccc1OC1CN(Cc2ccc(F)cc2)C1`?
Pf Dd2 growth: -20%

Results for CC(C)(O)C#Cc1ccc(C(=O)N2CCC(O)(c3ccccn3)CC2)cc1 ?
Pf Dd2 growth: -5%

What do the screens show for `CCCc1cc(C(=O)N2CCOC(c3ccc(Cl)c(Cl)c3)C2)ccn1` (configuration not stated)?
Pf Dd2 growth: -20%

Results for Cc1ccc(CNC(=O)c2ccc3c(c2)N(C)C2CCCN2C3=O)cc1 (configuration not stated) ?
Pf Dd2 growth: inactive

How did CCOC(=O)C1(Cc2ccccc2Cl)CCN(Cc2cccc3c2OCO3)CC1 do in these assays?
Pf Dd2 growth: 8.9µM*

How did CCOCCCN1C(=O)c2[nH]nc(-c3ccccc3O)c2C1c1ccc(CC)cc1 (configuration not stated) do in these assays?
Pf Dd2 growth: 11µM*

Results for CN(Cc1cnc(N)nc1)C(=O)C(c1cccc(F)c1)N(C)C (configuration not stated) ?
Pf Dd2 growth: 8%

What do the screens show for `Cc1cc(N2CCN(c3cccc(C(F)(F)F)c3)CC2)n2nc(-c3ccccc3C)nc2n1`?
Pf Dd2 growth: 11µM*

Results for COc1cc(CNCCc2ccc(Cl)cc2)ccc1OCC(O)CN1CCOCC1 (configuration not stated) ?
Pf Dd2 growth: 11µM*

Results for O=C1CCN(C(=O)C2CCN(S(=O)(=O)c3cccc(F)c3)CC2)CCCCCCN1 ?
Pf Dd2 growth: inactive

What do the screens show for `Cc1ccc(C(=O)N2CCC(c3nn(C)c(=O)[nH]3)CC2)cc1`?
Pf Dd2 growth: 7%[44.1 µM]

What do the screens show for `COc1ccc(N2Cc3c(NCCCc4ccccc4)ncnc3N(C)CC2=O)cc1`?
Pf Dd2 growth: -29%

What do the screens show for `O=C(NCc1ccco1)c1ccc2c(c1)N(Cc1ccccc1)C(=O)c1ccccc1S2`?
Pf Dd2 growth: inactive

What do the screens show for `C[S+](=O)([O-])N1CCC(Cn2ccc3c(N4CCOCC4)nc(-c4cccc5[nH]ccc45)cc32)CC1`?
Pf Dd2 growth: -14%

Results for Cc1cc(C)c(S(=O)(=O)N2CCc3nn(CC(C)C)c(=O)n3CC2)c(C)c1 ?
Pf Dd2 growth: -12%

What do the screens show for `O=C([C@@H]1C[C@H](F)CN1S(=O)(=O)c1ccccc1F)N1CCCCC1`?
Pf Dd2 growth: -9%

How did COc1ccc(C(=O)N[C@H](Cc2ccccn2)C2CC(O)C2)cc1F (some centres not stated) do in these assays?
Pf Dd2 growth: -3%

Results for COc1ccc(CC(=O)N2CC(=O)Nc3ccc(Br)cc3C2c2ccc(F)cc2)cc1 (configuration not stated) ?
Pf Dd2 growth: -18%

What do the screens show for `Cc1ccc(NC(=O)C2CCCN2S(=O)(=O)c2cccc3nsnc23)c(C)c1` (configuration not stated)?
Pf Dd2 growth: inactive

Results for CN(CC1CCOC1)C(=O)Nc1cccc(C(F)(F)F)c1 (configuration not stated) ?
Pf Dd2 growth: inactive[5.79 µM]
